# Experimental data as given in paper PMC4336329 (PLoS ONE, 2015).
# Screen size: about 310,000 compounds; about 14,000 (4.5%) showed an effect of 50% or more. The effect is printed as a negative number. The sample holds strong results, similar compounds and a random draw of the others, so the mix is not that of the screen.
# Target: human ether-à-go-go-related gene (hERG) potassium channel (human, UniProt Q12809)
# Assay: primary screen, population patch clamp on CHO cells stably expressing hERG; higher = less effect of the substance
# 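Note: peak tail current of the secondary pulse compared with the same well before compound.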
# Sequence of human ether-à-go-go-related gene (hERG) potassium channel (Q12809 whole entry, looked up): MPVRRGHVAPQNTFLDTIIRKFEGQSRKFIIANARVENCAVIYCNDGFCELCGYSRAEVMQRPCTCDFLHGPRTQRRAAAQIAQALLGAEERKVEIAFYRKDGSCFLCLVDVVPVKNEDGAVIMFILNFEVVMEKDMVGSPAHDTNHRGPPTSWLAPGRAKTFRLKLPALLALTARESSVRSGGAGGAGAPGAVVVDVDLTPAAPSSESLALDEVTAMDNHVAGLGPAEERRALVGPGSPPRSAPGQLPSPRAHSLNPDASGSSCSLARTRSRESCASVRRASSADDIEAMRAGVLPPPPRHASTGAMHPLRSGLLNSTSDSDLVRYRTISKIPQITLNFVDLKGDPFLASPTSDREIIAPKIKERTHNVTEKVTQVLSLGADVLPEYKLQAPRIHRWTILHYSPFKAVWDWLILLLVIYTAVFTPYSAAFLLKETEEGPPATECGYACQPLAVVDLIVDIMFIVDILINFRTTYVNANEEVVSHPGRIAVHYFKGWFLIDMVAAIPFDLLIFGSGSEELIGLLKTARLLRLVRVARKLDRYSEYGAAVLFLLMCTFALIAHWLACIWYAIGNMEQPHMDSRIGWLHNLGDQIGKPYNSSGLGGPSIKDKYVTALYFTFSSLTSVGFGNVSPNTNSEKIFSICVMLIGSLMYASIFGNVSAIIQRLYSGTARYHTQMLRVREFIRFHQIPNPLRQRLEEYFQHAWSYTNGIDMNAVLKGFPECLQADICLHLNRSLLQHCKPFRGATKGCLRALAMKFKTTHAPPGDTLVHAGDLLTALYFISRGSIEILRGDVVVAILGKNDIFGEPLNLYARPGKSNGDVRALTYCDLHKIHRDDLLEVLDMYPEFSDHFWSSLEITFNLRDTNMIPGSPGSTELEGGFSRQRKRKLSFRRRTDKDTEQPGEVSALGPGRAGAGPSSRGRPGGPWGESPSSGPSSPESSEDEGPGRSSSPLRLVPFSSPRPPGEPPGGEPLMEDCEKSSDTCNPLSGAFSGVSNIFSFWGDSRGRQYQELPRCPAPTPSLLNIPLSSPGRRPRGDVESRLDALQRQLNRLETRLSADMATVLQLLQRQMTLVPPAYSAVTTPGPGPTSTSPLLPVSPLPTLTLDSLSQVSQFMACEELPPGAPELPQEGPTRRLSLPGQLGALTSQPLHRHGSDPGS
row,SMILES,"hERG current change (%, negative = inhibition) at 10uM [%]"
1,Cc1c(C(=O)N2CC(C)OC(C)C2)sc2nc(-c3ccc(F)cc3)cn12 (stereo not drawn),-38.4
2,CC(C)c1ccc(S(=O)(=O)N2CCN(CC(=O)Nc3ccc(Cl)cc3F)CC2)cc1,-15.9
3,O=C(NCCCn1ccnc1)c1ccc(Cl)cc1,-2.72
4,CCc1nc(N2CCN(C(C)=O)CC2)c2c3c(sc2n1)CCCC3,-20.1
5,O=C(NCc1ccco1)c1ccc(OCC2CCCO2)cc1 (stereo not drawn),-23.2
6,O=C1NC(=O)C(CCc2ccncc2)(c2ccccc2)C(=O)N1,5.76
7,O=C(COc1ccc(C(=O)c2ccccc2)cc1)NCc1ccc(F)cc1,-6.64
8,c1ccc2oc(-c3[nH]ncc3CN3CCSCC3)cc2c1,-5.92
9,Cn1c(=O)c(=O)n(C)c2cc(S(=O)(=O)NCCOc3ccccc3Cl)ccc21,1.26
10,COCCOC(=O)c1c(N)n(Cc2ccccc2)c2nc3ccccc3nc12,-36.5
11,CCN(CC)CC(=O)Nc1ccc(Cl)cc1C(=O)c1ccccc1,-21.2
12,c1ccc(-c2nc(NCCCN3CCOCC3)c3ccccc3n2)cc1,-34.6
13,Cc1nn(CCC(=O)O)c(C)c1C,5.72
14,c1csc(Cn2c(-c3cccs3)nc3ccccc32)c1,-68.6
15,Cc1ccc(N2CC(C(=O)N/N=C/c3cccc([N+](=O)[O-])c3)CC2=O)cc1 (stereo not drawn),-22.2
16,CS(=O)(=O)N(Cc1ccccc1)c1ccc(C(=O)Nc2ccc(C(N)=O)cc2)cc1,12.8
17,O=C(NCc1ccc2c(c1)OCO2)C1CC(=O)N(CCc2ccccc2)C1 (stereo not drawn),3.54
18,O=C(NCc1ccccc1Cl)c1cccc(NC(=O)c2ccccc2)c1,-8.78
19,Cc1ccc(-c2c[n+](Cc3ccc(Cl)c(Cl)c3)c3n2CCC3)cc1.[Cl-],-68.9
20,Cc1cccc(OC(=O)c2sc3ncn(C)c(=O)c3c2C)c1,3.54
21,Cn1cccc1CC(=O)N/N=C/c1ccc([N+](=O)[O-])cc1,-1.88

row,SMILES,"hERG current change (%, negative = inhibition) at 10uM [%]"
1,NCCSc1c(-c2ccc(Cl)cc2)[nH]c2ccccc12,-84.3
2,CCNC(=O)c1cc2c(=O)n3cccc(C)c3nc2n(Cc2ccc(C)cc2)c1=N,-88
3,Cc1ccc(C(=O)NCCc2cccs2)cc1,7.84
4,COc1cccc(C(=O)N2CCC(n3nccc3NC(=O)CCOc3ccccc3)CC2)c1,-0.0371
5,CC(C)(C)NC(=O)C(c1ccco1)N(C(=O)c1csnn1)c1ccccc1 (stereo not drawn),-4.55
6,N#CCN1CCCC(C(N)=O)C1 (stereo not drawn),0.891
7,Cc1cc(C)n(CCNC(=O)C2CCC(=O)N(Cc3ccc(Cl)cc3)C2)n1 (stereo not drawn),15.2
8,CC1=CC(=O)C=C(C)C1=NOc1ccc([N+](=O)[O-])cc1,-3.45
9,CCCN(CCC)CCCNC(=O)CN1C(=O)CSc2ccc(S(=O)(=O)N3CCOCC3)cc21,20.2
10,Cc1cccc(CSc2ccc3nnc(-c4cccs4)n3n2)c1,17.9
11,COc1ccc(F)c(CN2CCC(n3nccc3NC(=O)C3CCOC3)CC2)c1 (stereo not drawn),5.47
12,COc1ccc(-n2cc(CN(C)C(C)c3ccncn3)c(-c3cccc(F)c3)n2)cc1 (stereo not drawn),-39.9
13,CCOC(=O)CNC(=O)CSc1nc2cccnc2n1Cc1ccccc1,-53.9
14,COc1cc(C(=O)O/N=C(\N)c2ccc([N+](=O)[O-])cc2)cc(OC)c1OC,-45.2
15,CCN(CCCNC(=O)Cn1ncc2c([nH]c3ccc(C)cc32)c1=O)Cc1ccccc1,-58.5
16,CCCCCCSc1cc(C)nc2ncnn12,-42.9
17,CCCC(=O)c1ccc(N2CCCCC2)c(F)c1,10.5
18,O=C(CN1CCCCC1)NC(=O)NCc1ccccc1,14.3
19,CC(=O)N1c2c(cc(Br)cc2S(=O)(=O)N2CCOCC2)CC1C (stereo not drawn),-0.158
20,Cc1ccc(F)cc1NC(=O)CN1CCN(c2ccccn2)CC1,-35.2
21,Cn1c(SCC(=O)c2ccccc2)nnc1-c1ccco1,-39.5

row,SMILES,"hERG current change (%, negative = inhibition) at 10uM [%]"
1,CCc1cc2c(N3CCN(C(=O)c4ccco4)CC3)ncnc2s1,-77.7
2,O=C(NCc1ccco1)Nc1ccc2nsnc2c1,10.7
3,COc1ccc(OCCSc2ncc(CO)n2C)cc1,12.4
4,Clc1ccc(OCCCN2CCCCC2)c(Br)c1.O=C(O)C(=O)O,-70.7
5,S=c1[nH]nc(Cc2ccccc2)n1Cc1ccco1,-5.08
6,CCCn1c(=O)c2sccc2n2c(CCCC(=O)NCc3cccnc3)nnc12,19.2
7,Cc1nc(C(F)(F)F)nc(Nc2ccc(Br)cc2)c1C#N,12.2
8,COc1ccc(CNC(=O)COC(=O)c2ccco2)cc1,28.3
9,CCOc1ccc(CCNC(=O)CSc2cc(=O)n(C)c3ccc(Cl)cc23)cc1OCC,-21.4
10,Cc1cc(S(=O)(=O)Nc2ccc(N(C)C)cc2)c(C)s1,0.71
11,CCOc1ccccc1CN1CCN(C2CCOCC2)CC1CCO (stereo not drawn),9.47
12,N#Cc1ccc(-c2ccc3c(c2)OCO3)nc1SCC(=O)OCc1ccccc1,9.22
13,O=C(CC(Cc1ccccc1)C(=O)O)Nc1ccc(F)cc1 (stereo not drawn),10.4
14,O=C(CSc1nnc(-c2cccnc2)o1)NNC(=O)c1ccc(Br)cc1,2.19
15,COc1ccc(C(CCN(Cc2ccc(OC)c(OC)c2)C(C)=O)C(C)C)cc1 (stereo not drawn),-52.3
16,COc1cc(C(C(=O)Nc2c(C)cccc2C)N(C)C(=O)c2ccc(-n3cnnn3)cc2)ccc1O (stereo not drawn),-67.7
17,COc1cc2c3c(c1OC)C1(C=CC(=O)C=C1)CC3N(C(=O)c1ccccc1)CC2 (stereo not drawn),-18.6
18,Cc1ccc(C(=O)Nc2ccc3c4c(cccc24)CC3)cc1[N+](=O)[O-],-1.54
19,CN(C)CCn1cnc2c(c1=N)C(c1ccccc1)c1ccc3ccccc3c1O2 (stereo not drawn),-79.2
20,O=C1C=C(c2ccccc2)CC(c2ccc(F)cc2)C1 (stereo not drawn),-28.2
21,CCOC(=O)c1cccc(OCC(O)CNCCOc2ccccc2F)c1 (stereo not drawn),-63

row,SMILES,"hERG current change (%, negative = inhibition) at 10uM [%]"
1,CC(C)OCCCNC(=O)c1ccc(Br)cc1,-8.3
2,COc1ccc(NC(=O)CN(C)CC(=O)Nc2ccc(N3CCOCC3)cc2)c([N+](=O)[O-])c1,-26.2
3,N#Cc1cccc(C(=O)OCC(=O)N2CCCc3ccccc32)c1,-1.94
4,CCN(CC(=O)NCc1cccs1)C(=O)c1cccc(S(=O)(=O)N2CCc3ccccc32)c1,-71.3
5,COc1ccc(S(=O)(=O)N2CCOC2CNC(=O)C(=O)NCc2ccccn2)cc1C (stereo not drawn),11.6
6,O=S(=O)(NCc1cccnc1)c1ccc(Cl)s1,6.91
7,O=C(C1=C[C@@H](C2CCCCC2)C[C@@H](OCc2ccc(CO)cc2)O1)N1CCN(Cc2ccccc2)CC1,-25.4
8,c1ccc(-c2nnsc2Sc2ccccn2)cc1,3.35
9,CCn1ccnc1CN(C)Cc1cn(C)nc1-c1ccccc1F,13.2
10,O=C(CN1C(=O)NC2(CCc3ccccc32)C1=O)Nc1cc(C(F)(F)F)ccc1N1CCOCC1 (stereo not drawn),-5.15
11,Cc1nc2ccccc2c(=O)n1-c1cc(F)ccc1F,8.31
12,Cc1ccc(CCNC(=O)c2nn(C)c3c2CS(=O)(=O)c2ccccc2-3)cc1,-39.7
13,Cc1cc(C)cc(NC(=O)CSc2ccc(-c3ccccn3)nn2)c1,8.61
14,Nc1ccccc1NC1=CC(=O)CC(c2ccco2)C1 (stereo not drawn),10.4
15,Cc1nc2ncnn2c(N2CCN(c3cccc(C(F)(F)F)c3)CC2)c1C,-64.1
16,Cc1ccc(S(=O)(=O)N(C)c2ccc(OCC(=O)Nc3nc4ccccc4s3)cc2)cc1,17.8
17,[O-]/[N+](=C\c1ccccc1)c1ccc(Br)cc1,-0.595
18,Cc1ccc(C)c2[nH]c(=O)c(C(c3nnnn3Cc3ccccc3)N3CCc4ccccc4C3)cc12 (stereo not drawn),-9.12
19,O=S(=O)(Nc1ncccn1)c1ccc(NC(=S)N2CCN(Cc3ccc(F)cc3Cl)CC2)cc1,22
20,Cc1cc(C)cc(OCc2ccc(C(=O)NN)o2)c1,14.2
21,CCc1cc(=O)oc2cc(C)cc(OCC(=O)NCc3ccccn3)c12,-40
